Compound activity (PubChem BioAssay)
Most compounds without a hit are left out; they make up all but 12% or so of the library.
NS1 function inh: inhibitors of influenza NS1 protein function; AID 2326; Potency, µM (titrated, usually from 46.1 µM); 0.4% of 270,000 active; further: actives are rising curves; nearly all actives have a fitted effect of over 50% in size
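A cell-based growth assay was used: compounds that relieve NS1-induced slow growth of budding yeast raise OD600. Assay medium was yeast nitrogen base with ammonium sulphate and -URA supplement, pH 6.0, with 2% galactose.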
SARS PLP yeast: blocks SARS-CoV papain-like protease in a yeast assay; S. cerevisiae expressing SARS-CoV PLpro, growth rescue; Potency, µM (highest dose often 32.9 µM), usual class: activators; AID 485353; 0.19% of 330,000 active; further: nearly all actives have a fitted effect of over 55% in size
Shiga inhibitor: inhibitors of Shiga toxin in Vero cells | Vero cells, Shiga toxin protein synthesis inhibition reporter | inhibition, % at 38.7 µM | 9.2% of 290,000 active | AID 2315; in the data active means inhibition mostly above about 28%, no sharp cut-off; inactive means mostly below about 43%
Cycloheximide cs: affects cycloheximide protein synthesis inhibition readout, counter-screen; cell reporter, cycloheximide protein synthesis inhibition counterscreen; max response, %; 12% of 300,000 active; in the data active means max response mostly above about 13%, no sharp cut-off; inactive means mostly below about 14%; further: read at 38.3 µM for the half of the compounds with a filed dose
A number is an active result; 0 = inactive; ? = inconclusive; - = no result given; + = active, no number; [ ] = another dose, or the depositor's remark. Unless noted, the call rests on the fitted dose curve.

SMILES	NS1 function inh	SARS PLP yeast	Shiga inhibitor	Cycloheximide cs
CCC(=O)NNc1nc2c(F)cccc2s1	0	0	0	0
CCCOC(=O)C1=C(C)NC(=O)NC1c1cc2c(cc1Br)OCO2 (centres undefined)	0	0	0	0
O=C(NCc1ccco1)c1cccc(F)c1	0	-	0	0
O=C(OCc1ccccc1Cl)c1ccccc1C(=O)c1ccccc1	0	0	65.3	19.3
O=C(Nc1ccccc1C(=O)N/N=C/c1ccc(F)cc1)c1ccccc1Br	0	0	0	17
CC(=O)c1cnc2c(-c3ccc(Cl)cc3)c(C)nn2c1C	0	0	0	0
O=C(Nc1ccccn1)c1ccc2ccccc2c1O	0	0	66	40
CC(Oc1ccccc1C(N)=O)C(=O)Nc1ccc(S(=O)(=O)N2CCCC2)cc1 (centres undefined)	-	0	-	-
CC1=NN(c2ccccc2)C(=O)C1C(=O)C(=O)Nc1ccc(F)cc1 (centres undefined)	-	0	79	30
Cc1cccc(Sc2c(C=O)c3ccccc3n2C)c1	0	0	0	0
CCC(C)(C)NC(=O)COc1ccc(C(=O)c2ccccc2)cc1	-	0	0	22
O=c1oc2ccccc2cc1-c1cn2ccccc2n1	0	0	0	0
COc1cc(OC)cc(C(=O)Nc2ccccc2C(=O)NC2CC2)c1	-	0	-	-
CC(=O)c1ccc(NC(=O)c2cnsn2)cc1	0	0	81.6	31.4
CCCCN(C)C(=O)C1CCN(Cc2ccc(OCc3ccccc3)cc2)CC1	0	0	+	0
Cc1cccc(-n2ccnc2CN2CCC(CO)(Cc3ccccc3)CC2)c1	0	0	0	0
CC(C)(C)NC(=O)/C=C/c1ccc(C(F)(F)F)cc1	0	0	95.7	76.3
COC(=O)N1C(=O)[C@@](c2ccccc2)(C2CCCCC2)N1C(=O)OC	0	0	0	11
Cc1noc(C)c1C(=O)OCC(=O)c1ccc[nH]1	0	0	0	0
CC(C)Cn1cnc2c(SCc3ccc(Cl)cc3Cl)nc(N)nc21	0	-	-	-
COc1ccccc1OCc1ccc(C(=O)N(C)C)o1	0	0	0	25
Cc1ccc(/C=C/C(=O)Nc2ccncc2)o1	0	0	0	0
C/C(=C\c1ccc(Cl)cc1)C(C)(C)C(=O)O	0	-	-	-
Cc1ccccc1NS(=O)(=O)c1ccc(C(=O)N2CCN(S(=O)(=O)c3ccccc3)CC2)cc1	-	0	-	-
O=C(NC1CCCCC1)N(Cc1nc2ccccc2c(=O)[nH]1)C1CCCCC1	0	0	65	25
SMILES	NS1 function inh	SARS PLP yeast	Shiga inhibitor	Cycloheximide cs
Cc1ccc(-c2cc3nc(-c4ccccc4)cc(N)n3n2)cc1	0	0	82	38
CCOc1cccc2oc(-c3ccccc3Cl)cc(=O)c12	-	-	+	59
COc1ccc(C(=O)NCC(=O)N/N=C/c2cccc(OC(=O)c3ccco3)c2)cc1OC	-	0	0	33
O=C1c2ccccc2C(=O)C1c1ccc(O)cc1	-	0	70	28
CCOC(=O)c1cc(NC(=O)c2cnccn2)cc(C(=O)OCC)c1	?	0	0	0
O=C(CN1CC(=O)Nc2ccccc21)Nc1ccc(F)c(F)c1	-	0	74.6	29.8
Cc1cc(OC(C)C(=O)NCC2CCC(C(=O)O)CC2)c2c(C)cc(=O)oc2c1 (centres undefined)	0	0	0	0
COc1ccc(CCNC(=O)C(=O)c2c[nH]c3ccccc23)cc1OC	0	0	0	0
O=C(NCc1ccncc1)c1cncc(Br)c1	0	0	0	0
CCOC(=O)NC(=S)c1ccc[nH]1	0	0	0	0
Cc1cccc(-n2c(O)c(C=NC3CCS(=O)(=O)C3)c3ccccc3c2=O)c1C (centres undefined)	0	0	0	0
O=C(C/C=N/OCc1c(Cl)cccc1Cl)c1ccccc1	0	0	0	37
CCCCN(CCO)c1ncnc2sc(-c3ccccc3)cc12	0	0	0	0
O=C(Nc1nccs1)c1cc2c(s1)CCCCC2	0	0	0	0
COc1c(C)cc(C(=O)C2CCCN(C(=O)c3cccc(-n4cccn4)c3)C2)cc1C (centres undefined)	0	0	0	13
CC1=CC(C)(C)N(C(=O)CSc2ncn[nH]2)c2ccc(C)cc21	0	0[6.58 µM]	0	0
CCCSc1nc2cc(C)c(C)cc2n1CC(O)CO (centres undefined)	0	0	78.1	21.4
Cc1nn(C)c(C)c1/C=N/O	0	0	0	0
CCN=c1sc(C(=O)NCCc2ccccc2)cc(=O)n1CC	0	0	97.3	47.0
CCCCOC1CC(c2ccc(OCc3ccc(OC)cc3)c(OC)c2)N(C)O1 (centres undefined)	-	0	85	24
CCc1ccc(CN(C)C(=O)CCc2nnc(COc3ccccc3)o2)cc1	0	0	81	30
Cc1cccc(/C=N/NC(=O)NC2CCCCC2)c1	0	0	68.8	39.4
N#C/C(=C\c1ccc(C#N)cc1)C(=O)c1ccccc1	0	0	0	0
COc1ccc(C(=O)Nc2ccc(C(=O)Nc3cccc(C)c3)cc2)cc1	0	0	0	0
